Test results as given in PubChem BioAssay (Tox21).
Records with an inconclusive call do not appear. Activity calls are given as the source filed them. Unless noted, the call rests on the fitted dose curve; in most records, active means well fitted curve in the direction sought with a large enough effect in the repeat runs; inconclusive means weak or mixed curves; inactive means no such curve, though single readings can be large; an effect the other way counts as inactive or inconclusive.

What was measured:
[1] = qHTS assay to identify small molecule antagonists of the estrogen related receptor (ERR) signaling pathway from Tox21 library - cell viability counter screen (AID 1224834); conditions: ERR reporter cells viability, CellTiter-Fluor, 17.5 h; series mostly up to 92.4 µM; further: nearly all actives have a fitted effect of over 30% in size; further: potency means the concentration at half of the fitted maximal effect
Outline: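 After 17.5 h of compound exposure at 37 C, ERR cells are incubated with CellTiter-Fluor for 30 min and fluorescence intensity serves as the viability measure.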

[2] = molecular target: Luciferin 4-monooxygenase (Photinus pyralis) (UniProt P08659); assay: qHTS assay to identify small molecule inhibitors of firefly luciferase (AID 1224835); further: nearly all actives have a fitted effect of over 25% in size; further: potency means the concentration at half of the fitted maximal effect; conditions: purified P. pyralis luciferase, luminescence inhibition; series mostly up to 52.9 µM
Outline: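 Inhibition of purified Photinus luciferase is measured by luminescence. Substrate levels (D-luciferin, ATP) sit at their KM values. Each compound is tested in a concentration series.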

[3] = qHTS assay to identify small molecule agonists of the constitutive androstane receptor (CAR) signaling pathway - cell viability counter screen (AID 1224836); conditions: HepG2-CYP2B6-hCAR viability, CellTiter-Fluor, 23 h, PK11195 added to every well; series mostly up to 92.4 µM; further: nearly all actives have a fitted effect of over 45% in size
Outline: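 HepG2 cells stably carrying hCAR and a CYP2B6-2.2kb reporter were plated 4 h, then given compounds at 15 concentrations plus PK11195 (final 0.75 uM). After 23 h at 37 C, viability was read by CellTiter-Fluor fluorescence.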

[4] = qHTS assay to identify small molecule antagonists of the constitutive androstane receptor (CAR) signaling pathway - cell viability counter screen (AID 1224837); conditions: HepG2-CYP2B6-hCAR viability, CellTiter-Fluor, 23 h, co-treated with 50 nM CITCO; series mostly up to 92.4 µM; further: nearly all actives have a fitted effect of over 45% in size; further: potency means the concentration at half of the fitted maximal effect
Outline: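 Counter screen run in HepG2-CYP2B6-hCAR cells: 4 hr settle, compound titration (15 concentrations) with 50 nM CITCO, 23 hr at 37 C/5% CO2, CellTiter-Fluor fluorescence.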

[5] = qHTS assay to identify small molecule antagonists of the estrogen related receptor signaling pathway with the pleiotropic PPARgamma coactivator (PGC) from Tox21 10K library - cell viability counter screen (AID 1224840; active means well fitted cell-killing curve with a large enough effect in the repeat runs, not every such curve was filed as active; further: nearly all actives have a fitted effect of over 40% in size; further: potency means the concentration at half of the fitted maximal effect); conditions: PGC/ERR reporter cells viability, CellTiter-Fluor, 17.5 h; series mostly up to 92.4 µM
Outline: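 Following seeding of 2,000 PGC/ERR cells/well and 6 hours' incubation, test compounds were delivered in DMSO. The plates then sat 17.5 hours at 37 C before a fluorogenic live-cell protease reagent (CellTiter-Fluor) was read after 30 min.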

[6] = qHTS assay to identify small molecule agonists of the hypoxia (HIF-1) signaling pathway - cell viability counter screen (AID 1224844; calls by dose curve; further: nearly all actives have a fitted effect of over 50% in size; further: potency means the concentration at half of the fitted maximal effect); conditions: HRE-bla ME-180 viability, CellTiter-Glo luminescence, 17 h; series mostly up to 76.8 µM
Outline: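 Cells (HRE-bla ME-180, 2,000 per well) sat 5 hrs at 37C, got compound for 17 hrs, were read for CCF4-AM FRET, and were finally lysed with CellTiter-Glo for a 30 min room-temperature luminescence read.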

[7] = qHTS RealTime-Glo MT Cell Viability Assay in HepG2 cells - 24 hour (AID 1224867); conditions: RealTime-Glo luminescence; series mostly up to 76.8 µM; further: nearly all actives have a fitted effect of over 50% in size; further: potency means the concentration at half of the fitted maximal effect
Outline: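 Viability was tracked continuously by NanoLuc luminescence from prosubstrate reduced by living HepG2 cells, at successive time points over 40 h of compound exposure. Cells with reagent were preincubated 5 h at 37 °C before compound addition.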

[8] = A CellTox Green Cytotoxicity Assay to monitor cytotoxicity in HEK293 cells - 0 hour (AID 1224869); conditions: CellTox Green fluorescence; series mostly up to 76.8 µM; further: nearly all actives have a fitted effect of over 50% in size
Outline: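 Fluorescence intensity, read at 0, 8, 16, 24, 32 and 40 h of compound treatment, reflected dye binding to DNA of dead HEK293 cells; compounds (23 nL, DMSO) were added 5 h after plating cells with reagent.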

[9] = molecular target: Nuclear receptor subfamily 1 group I member 3 (Homo sapiens) (UniProt Q14994); assay: qHTS assay to identify small molecule agonists of the constitutive androstane receptor (CAR) signaling pathway (AID 1224839); conditions: HepG2 hCAR CYP2B6-luciferase, agonist mode, 24 h; series mostly up to 92.4 µM;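 further: HepG2 cells stably carrying human CAR and a CYP2B6 luciferase reporter; nearly all actives have a fitted effect of over 15% in size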
Outline: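 HepG2 cells stably expressing hCAR and a CYP2B6-2.2kb luciferase reporter were treated with compounds at 15 concentrations plus 0.75 uM PK11195 (final) for 24 h at 37 C; luminescence was read after ONE-Glo addition.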

[10] = molecular target: Thyrotropin receptor (Homo sapiens) (UniProt P16473); assay: qHTS assay to identify small molecule agonists of the thyroid stimulating hormone receptor (TSHR) signaling pathway (AID 1224843; calls by dose curve; further: nearly all actives have a fitted effect of over 45% in size); conditions: TSHR-HEK293 cells, cAMP HTRF, agonist mode, 30 min; series mostly up to 92.4 µM
Outline: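 HEK293 cells stably bearing the thyrotropin receptor were plated at 800 cells/well and challenged with compound (30 min, RT). Accumulated cAMP was quantified via cAMP-d2 competing for cryptate-tagged antibody.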

[11] = qHTS assay to identify small molecule agonists of the hypoxia (HIF-1) signaling pathway (AID 1224846; active means well fitted activation curve with a large enough effect in the signal ratio in the repeat runs, not every such curve was filed as active; the % refers to the signal ratio); conditions: HRE-bla ME-180 cells, beta-lactamase ratio, 17 h; series mostly up to 76.8 µM
Outline: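 A low-serum medium (0.5% dialyzed FBS) holding 2,000 HRE-bla ME-180 cells per well is preincubated for 5 hrs, dosed with compounds by pintool, and kept a further 17 hrs at 37C, 5% CO2 before CCF4-AM FRET detection of beta-lactamase.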

[12] = qHTS RealTime-Glo MT Cell Viability Assay in HEK293 cells - 32 hour (AID 1224868); conditions: RealTime-Glo luminescence; series mostly up to 76.8 µM; further: nearly all actives have a fitted effect of over 50% in size; further: potency means the concentration at half of the fitted maximal effect
Outline: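 Viability tracked continuously by luminescence as live cells reduce a prosubstrate for NanoLuc; HEK293 cells preincubated 5 h, compound-treated at 37 C, and read at 0, 8, 16, 24, 32 and 40 h.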

[13] = qHTS assay to identify small molecule antagonists of the estrogen related receptor signaling pathway with the pleiotropic PPARgamma coactivator (PGC) from Tox21 10K library (AID 1224841; call rule not given here; further: potency means the concentration at half of the fitted maximal effect); conditions: PGC/ERR reporter cell line, ONE-Glo luciferase, 18 h; series mostly up to 92.4 µM
Outline: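 qHTS antagonist format: PGC/ERR cells, 2k/well, compound in DMSO by pin transfer after 6 h attachment, 18 h treatment at 37 C, One-Glo luminescence read at 30 min.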

[14] = qHTS assay to identify small molecule agonists of the estrogen related receptor signaling pathway with the pleiotropic PPARgamma coactivator (PGC) from Tox21 10K library (AID 1224842); conditions: PGC/ERR reporter cell line, luciferase ONE-Glo, 18 h; series mostly up to 92.4 µM; further: nearly all actives have a fitted effect of over 15% in size
Outline: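 Luminescence from One-Glo (30 min, room temperature) measured after PGC/ERR cells had 18 h at 37 C with pinned compound (23 nL in DMSO). Cells had been seeded at 2,000 per well and pre-incubated 6 h.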

[15] = qHTS assay to identify small molecule agonists of H2AX (AID 1224845; active means well fitted activation curve with a large enough effect in the signal ratio in the repeat runs, not every such curve was filed as active; the % refers to the signal ratio); conditions: CHO-K1 phospho-H2AX Ser139 HTRF, 3 h; series mostly up to 154 µM
Outline: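 Phospho-H2AX Ser139 measured by HTRF (ex 320 nm; em 665 and 620 nm) after 24 hr antibody incubation. Compounds, 15 concentrations, 0.76% DMSO, were applied to CHO-K1 cells for 3hr at 37C before lysis.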

[16] = qHTS assay to identify small molecule agonists of H2AX - cell viability counter screen (AID 1224847; calls by dose curve; further: top concentration of the series differs between compounds; nearly all actives have a fitted effect of over 30% in size); conditions: CHO-K1 viability, CellTiter-Glo luminescence, 3 h; series mostly up to 154 µM
Outline: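 Wild-type CHO-K1 cells (10% FBS medium) were plated overnight at 37C, exposed to compounds at 15 concentrations for 3 hr at 37C (0.76% DMSO final), and viability was read as CellTiter-Glo luminescence after 30 min at room temperature.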

[17] = qHTS assay to identify small molecule antagonists of the estrogen related receptor (ERR) signaling pathway from Tox21 library (AID 1224848); conditions: ERR reporter cell line, luciferase antagonist mode, 18 h; series mostly up to 92.4 µM; further: nearly all actives have a fitted effect of over 50% in size; further: potency means the concentration at half of the fitted maximal effect
Outline: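 Reading was by luminescence 30 min after ONE-Glo addition. Before that, ERR cells at 2,000 per well had rested 6 h at 37 C/5% CO2 and then received pin-tooled compounds in DMSO for 18 h at 37 C.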

[18] = qHTS assay to identify small molecule agonists of the estrogen related receptor (ERR) signaling pathway from Tox21 library (AID 1224849; calls by dose curve; further: nearly all actives have a fitted effect of over 15% in size); conditions: ERR reporter cell line, ONE-Glo luciferase, 18 h; at 92.4 µM (top of the series) unless noted
Outline: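 Screening used an NTP-provided ERR luciferase cell line. Compounds in DMSO were added 6 h after seeding and left 18 h at 37 C before a 30 min ONE-Glo step and luminescence reading.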

[19] = molecular target: Nuclear receptor subfamily 1 group I member 3 (Homo sapiens) (UniProt Q14994); assay: qHTS assay to identify small molecule antagonists of the constitutive androstane receptor (CAR) signaling pathway (AID 1224838); conditions: HepG2-CYP2B6-hCAR luciferase, CITCO-stimulated, 24 h; series mostly up to 92.4 µM; further: nearly all actives have a fitted effect of over 40% in size
Outline: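 Cell line: HepG2 double-stable for hCAR and CYP2B6-2.2kb reporter. Agonist: CITCO, 50 nM final. Compounds: 15 concentrations, 24 h, 37 C. Detection: ONE-Glo luminescence.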
On the % scale 0 is the no-effect control and ±100 the full control effect.

Luciferin 4-monooxygenase (Photinus pyralis), sequence (P08659 whole entry, looked up): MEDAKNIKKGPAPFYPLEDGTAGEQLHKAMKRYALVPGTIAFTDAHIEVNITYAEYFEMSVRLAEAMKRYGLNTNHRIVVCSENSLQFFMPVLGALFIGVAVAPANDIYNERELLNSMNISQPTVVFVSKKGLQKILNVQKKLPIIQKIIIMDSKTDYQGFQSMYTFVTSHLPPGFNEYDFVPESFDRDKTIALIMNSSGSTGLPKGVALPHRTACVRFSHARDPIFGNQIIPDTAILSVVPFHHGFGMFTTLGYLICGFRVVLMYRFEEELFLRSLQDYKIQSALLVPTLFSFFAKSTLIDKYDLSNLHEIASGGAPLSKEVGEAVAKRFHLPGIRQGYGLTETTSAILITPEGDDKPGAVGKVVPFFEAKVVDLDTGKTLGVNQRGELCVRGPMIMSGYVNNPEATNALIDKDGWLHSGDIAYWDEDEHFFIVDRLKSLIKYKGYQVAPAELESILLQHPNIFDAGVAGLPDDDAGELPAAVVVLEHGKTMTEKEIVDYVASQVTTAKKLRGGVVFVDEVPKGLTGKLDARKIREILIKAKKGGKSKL
Thyrotropin receptor (Homo sapiens), sequence (P16473 whole entry, looked up): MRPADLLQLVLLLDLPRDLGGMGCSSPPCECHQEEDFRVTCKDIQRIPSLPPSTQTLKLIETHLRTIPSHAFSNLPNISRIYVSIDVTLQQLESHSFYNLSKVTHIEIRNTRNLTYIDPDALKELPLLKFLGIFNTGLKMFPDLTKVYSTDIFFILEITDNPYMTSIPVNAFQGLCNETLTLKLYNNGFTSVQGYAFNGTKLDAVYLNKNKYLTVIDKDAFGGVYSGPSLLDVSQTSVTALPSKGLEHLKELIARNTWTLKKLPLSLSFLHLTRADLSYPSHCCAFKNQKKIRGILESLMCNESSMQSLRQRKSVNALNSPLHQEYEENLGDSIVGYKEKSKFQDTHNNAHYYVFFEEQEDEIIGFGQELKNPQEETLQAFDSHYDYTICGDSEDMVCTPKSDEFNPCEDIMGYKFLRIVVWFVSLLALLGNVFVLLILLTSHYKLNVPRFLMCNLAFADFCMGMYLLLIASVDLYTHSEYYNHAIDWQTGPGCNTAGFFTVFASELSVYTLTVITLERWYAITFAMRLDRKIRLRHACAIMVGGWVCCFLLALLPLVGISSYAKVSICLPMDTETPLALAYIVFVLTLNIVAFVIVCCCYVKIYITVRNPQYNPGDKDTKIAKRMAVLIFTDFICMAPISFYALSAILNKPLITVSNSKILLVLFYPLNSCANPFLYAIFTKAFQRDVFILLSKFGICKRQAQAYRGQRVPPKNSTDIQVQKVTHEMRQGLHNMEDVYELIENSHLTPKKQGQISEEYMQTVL
Nuclear receptor subfamily 1 group I member 3 (Homo sapiens), sequence (Q14994 whole entry, looked up): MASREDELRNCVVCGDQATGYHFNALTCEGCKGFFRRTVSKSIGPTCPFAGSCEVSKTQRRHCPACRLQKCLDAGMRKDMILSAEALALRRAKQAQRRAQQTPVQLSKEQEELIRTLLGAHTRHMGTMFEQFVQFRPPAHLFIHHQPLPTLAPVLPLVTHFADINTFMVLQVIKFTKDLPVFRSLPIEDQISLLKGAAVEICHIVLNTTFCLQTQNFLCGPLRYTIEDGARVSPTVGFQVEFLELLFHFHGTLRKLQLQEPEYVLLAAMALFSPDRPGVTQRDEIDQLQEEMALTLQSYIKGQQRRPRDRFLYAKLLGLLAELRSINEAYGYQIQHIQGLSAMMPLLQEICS

CCOC(=O)c1ccc(C#Cc2ccc3c(c2)C(C)(C)CCS3)nc1
inactive: Potency [1] | Potency [2] | Potency [3] | Potency [4] | Potency [5] | Potency [6] | Potency [7] | Potency [8]

CC(=O)NC1(c2cccc(F)c2)CCN(CC[C@@]2(c3ccc(Cl)c(Cl)c3)CN(c3ccccc3)C(=O)CO2)CC1
active: Potency [1] 54.6 µM | Potency [4] 54.6 µM | Potency [5] 43.4 µM | Potency [6] 39 µM | Potency [7] 43.8 µM | Potency [12] 17.4 µM
inactive: Potency [2] | Potency [9] | Potency [10] | outcome [11] | Potency [8]

C=Cc1ccc(S(=O)(=O)O)cc1
inactive: Potency [1] | Potency [3] | Potency [4] | Potency [13] | Potency [14] | Potency [15] | outcome [11] | Potency [16] | Potency [17] | activity change, positive = activation [18] 6.91% | Potency [7] | Potency [12] | Potency [8]
active: Potency [2] 20 µM

O=C1c2ccccc2C(=O)N1CCc1noc(-c2ccc(CN3CCCCCC3)s2)n1
active: Potency [1] 49.9 µM | Potency [12] 35.7 µM
inactive: Potency [2] | Potency [4] | Potency [19] | Potency [9] | Potency [6] | Potency [15] | outcome [11] | Potency [7]

CCOC(=O)c1ccc(O)c(O)c1
inactive: Potency [1] | Potency [2] | Potency [4] | Potency [19] | Potency [5] | Potency [10] | outcome [11] | Potency [16] | Potency [7] | Potency [12] | Potency [8]

CCOc1ccccc1O[C@H](c1ccccc1)[C@H]1CNCCO1
inactive: Potency [1] | Potency [2] | Potency [3] | Potency [4] | Potency [5] | Potency [10] | Potency [6] | Potency [15] | outcome [11] | Potency [16] | Potency [7] | Potency [12] | Potency [8]

C=C(C)CCCC(C)CCO (stereo not given)
inactive: Potency [1] | Potency [2] | Potency [3] | Potency [4] | Potency [5] | Potency [10] | Potency [6] | Potency [15] | outcome [11] | Potency [16] | Potency [7] | Potency [12] | Potency [8]

Cc1c(C)c2c(c(C)c1OC(=O)CCC(=O)OCCO)CC[C@@](C)(CCC[C@H](C)CCC[C@H](C)CCCC(C)C)O2
inactive: Potency [1] | Potency [2] | Potency [19] | Potency [9] | Potency [14] | Potency [15] | activity change, positive = activation [18] -48.8% [at 42.5 µM] | Potency [7] | Potency [12] | Potency [8]
active: Potency [13] 21.1 µM

CN1CCCC(CC2c3ccccc3Sc3ccccc32)C1 (stereo not given)
active: Potency [1] 26.6 µM | Potency [7] 23.9 µM | Potency [12] 23.9 µM
inactive: Potency [2] | Potency [4] | Potency [9] | Potency [13] | Potency [10] | activity change, positive = activation [18] -39.8% [at 42.5 µM] | Potency [8]

CC(C)=CCC/C(C)=C/CC/C(C)=C/C(=O)OCC(=O)[C@@]1(O)CC[C@H]2[C@@H]3CCC4=CC(=O)C=C[C@]4(C)[C@H]3[C@@H](O)C[C@@]21C
inactive: Potency [2] | Potency [3] | Potency [4] | Potency [14] | Potency [10] | Potency [15] | activity change, positive = activation [18] -50.7% [at 42.5 µM] | Potency [8]
active: Potency [1] 29.8 µM | Potency [13] 16.8 µM | Potency [17] 6.68 µM | Potency [12] 4.77 µM

O=C1c2ccccc2C(=O)C1c1nc2ccccc2c(Br)c1O
active: Potency [2] 17.8 µM
inactive: Potency [1] | Potency [3] | Potency [4] | Potency [5] | Potency [10] | Potency [6] | Potency [15] | Potency [16] | Potency [7] | Potency [12] | Potency [8]
